# Data taken from PubChem BioAssay (NCI).
# This is part of a sample that, as a whole, favours compounds with a hit. Of some 79,000 tested, about 15% had one in any assay. A number with no mark means an inactive call. Activity calls are given as the source filed them. Rule as the data show it: active = growth inhibition above about 70%; inactive = the rest.
# Key:
# [1] = NCI Yeast Anticancer Drug Screen. Data for the rad52 strain (AID 147);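 also: 0% = growth of vehicle-treated control cultures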; settings: S. cerevisiae rad52 mutant growth inhibition, active compounds read high
# How it was run: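 Inhibition of yeast growth, referenced to vehicle controls, was the measured output for a strain with defective DNA damage repair.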
# [2] = NCI Yeast Anticancer Drug Screen. Data for the wt1 strain (AID 149);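 also: 0% = growth of vehicle-treated wt1 cultures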; settings: S. cerevisiae wt1 strain (SPY 50644) growth inhibition, active compounds read high
# How it was run: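 Measured: growth of wt1 yeast under compound versus vehicle treatment, reported as inhibition.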
# [3] = NCI Yeast Anticancer Drug Screen. Data for the rad50 strain (AID 155);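 also: 0% = growth of vehicle-only cultures of the same strain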; settings: S. cerevisiae rad50 strain growth inhibition, active compounds read high
# How it was run: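 Growth of the mutant yeast was measured after compound exposure and referenced to vehicle-treated cultures.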
# [4] = NCI Yeast Anticancer Drug Screen. Data for the mec2-1 strain (AID 157); settings: S. cerevisiae mec2-1 strain, active compounds read high
# How it was run: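 Each compound was tested on mec2-1 yeast, a strain altered in DNA damage repair or cell cycle control. Growth inhibition is reported relative to vehicle.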
# [5] = NCI Yeast Anticancer Drug Screen. Data for the rad14 strain (AID 159);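 also: 0% = growth of vehicle-treated control cultures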; settings: S. cerevisiae rad14 strain growth inhibition, active compounds read high
# How it was run: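 Here, inhibition of yeast growth was measured after compound exposure, using a strain with a genetic defect in DNA damage repair and vehicle-treated cultures as the reference.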
# [6] = NCI Yeast Anticancer Drug Screen. Data for the sgs1 mgt1 strain (AID 161);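 also: 0% = growth of cultures given vehicle only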; settings: S. cerevisiae sgs1 mgt1 strain, active compounds read high
# How it was run: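 Test agents were incubated with a DNA-repair-mutant yeast strain. Growth was then read and compared against vehicle-treated controls.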
# [7] = NCI Yeast Anticancer Drug Screen. Data for the cln2 rad14 strain (AID 165);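 also: 0% = growth equal to vehicle treated cultures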; settings: S. cerevisiae cln2 rad14 strain, active compounds read high
# How it was run: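 Test compounds were added to cln2 rad14 yeast cultures; inhibition of growth was then determined by comparison with vehicle treatment.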
# [8] = NCI Yeast Anticancer Drug Screen. Data for the bub3 strain (AID 167); settings: S. cerevisiae bub3 mutant strain, active compounds read high
# How it was run: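 Whole-cell yeast assay. The mutant strain was incubated with compounds, and growth inhibition was determined by comparison with vehicle-treated cells.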
# [9] = NCI Yeast Anticancer Drug Screen. Data for the wt2 strain (AID 169);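 also: 0% = growth of vehicle-treated yeast cultures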; settings: S. cerevisiae wt2 strain growth inhibition, active compounds read high
# How it was run: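 The panel's yeast strains carry defined changes in DNA repair or cell cycle genes. Each strain is grown with compound, and growth loss is scored relative to vehicle.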
# [10] = NCI Yeast Anticancer Drug Screen. Data for the mlh1 strain (AID 171);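 also: 0% = growth of vehicle-treated control cultures of the same strain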; settings: S. cerevisiae mlh1 strain growth inhibition, active compounds read high
# How it was run: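 Inhibition values reflect reduced yeast growth in the presence of compound, referenced to vehicle controls, using a strain chosen for its alteration in DNA repair or cell cycle control.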
# [11] = NCI Yeast Anticancer Drug Screen. Data for the sgs1 strain (AID 173);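 also: 0% = growth of vehicle-only control cultures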; settings: S. cerevisiae sgs1 mutant, active compounds read high
# How it was run: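 Vehicle-treated cultures served as reference for growth inhibition of a yeast strain altered in DNA damage repair or cell cycle control after compound exposure.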
# [12] = NCI Yeast Anticancer Drug Screen. Data for the mlh1 rad18 strain (AID 175); settings: S. cerevisiae mlh1 rad18 strain growth inhibition, active compounds read high
# How it was run: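 Inhibition values reflect reduced growth of mutant yeast versus vehicle-treated controls following compound exposure; the mutations affect DNA damage repair.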
# [13] = NCI Yeast Anticancer Drug Screen. Data for the rad18 strain (AID 177); settings: S. cerevisiae rad18 mutant growth inhibition, active compounds read high
# How it was run: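 Steps: expose repair-mutant yeast to compound; measure growth; express as inhibition relative to vehicle control.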
# [14] = NCI Yeast Anticancer Drug Screen. Data for the mgt1 strain (AID 153); settings: S. cerevisiae mgt1 mutant growth inhibition, active compounds read high
# How it was run: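 In the mgt1 strain, test compounds were added and growth inhibition was determined relative to vehicle-treated controls.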
# [15] = NCI Yeast Anticancer Drug Screen. Data for the CLN2oe strain (AID 163);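 also: 0% = growth of vehicle-only control cultures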; settings: S. cerevisiae CLN2oe strain, active compounds read high
# How it was run: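 First, the altered yeast strain was treated with each compound; second, its growth was measured; finally, inhibition was derived by comparison with vehicle controls.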
# [16] = at 5.0 µM (retest, dose inferred, filed as 0.5)
# [17] = at 50.0 µM (retest, dose inferred, filed as 5.0)
compound,measurement,setting,value
O=C(/C(=C/c1ccc(O)cc1)c1ccccc1)c1ccccc1,growth inhibition,[1]; at 1.2 µM,-52%
same,growth inhibition,[1]; at 3.7 µM,-55%
same,growth inhibition,[1]; at 11.0 µM,-14%
same,growth inhibition,[1]; at 33.0 µM,99% (active)
same,growth inhibition,[1]; at 100.0 µM,93% (active)
same,growth inhibition,[2]; at 1.2 µM,-22%
same,growth inhibition,[2]; at 3.7 µM,-13%
same,growth inhibition,[2]; at 11.0 µM,35%
same,growth inhibition,[2]; at 33.0 µM,98% (active)
same,growth inhibition,[2]; at 100.0 µM,92% (active)
same,growth inhibition,[3]; at 1.2 µM,-8%
same,growth inhibition,[3]; at 3.7 µM,-2%
same,growth inhibition,[3]; [16],27%
same,growth inhibition,[3]; at 11.0 µM,53%
same,growth inhibition,[3]; at 33.0 µM,98% (active)
same,growth inhibition,[3]; [17],98% (active)
same,growth inhibition,[3]; at 50.0 µM,87.5% (active)
same,growth inhibition,[3]; at 100.0 µM,93% (active)
same,growth inhibition,[4]; at 1.2 µM,-27%
same,growth inhibition,[4]; at 3.7 µM,-20%
same,growth inhibition,[4]; [16],-8%
same,growth inhibition,[4]; at 11.0 µM,55%
same,growth inhibition,[4]; at 33.0 µM,98% (active)
same,growth inhibition,[4]; [17],97% (active)
same,growth inhibition,[4]; at 50.0 µM,34.5%
same,growth inhibition,[4]; at 100.0 µM,85% (active)
same,growth inhibition,[5]; at 1.2 µM,-2%
same,growth inhibition,[5]; at 3.7 µM,0%
same,growth inhibition,[5]; at 11.0 µM,13%
same,growth inhibition,[5]; at 33.0 µM,99% (active)
same,growth inhibition,[5]; at 100.0 µM,94% (active)
same,growth inhibition,[6]; [16],39%
same,growth inhibition,[6]; [17],97% (active)
same,growth inhibition,[6]; at 50.0 µM,93% (active)
same,growth inhibition,[7]; [16],20%
same,growth inhibition,[7]; [17],97% (active)
same,growth inhibition,[7]; at 50.0 µM,92.5% (active)
same,growth inhibition,[8]; at 1.2 µM,22%
same,growth inhibition,[8]; at 3.7 µM,12%
same,growth inhibition,[8]; [16],2%
same,growth inhibition,[8]; at 11.0 µM,82% (active)
same,growth inhibition,[8]; at 33.0 µM,99% (active)
same,growth inhibition,[8]; [17],98% (active)
same,growth inhibition,[8]; at 50.0 µM,91.3% (active)
same,growth inhibition,[8]; at 100.0 µM,90% (active)
same,growth inhibition,[9]; at 1.2 µM,-38%
same,growth inhibition,[9]; at 3.7 µM,-31%
same,growth inhibition,[9]; at 11.0 µM,33%
same,growth inhibition,[9]; at 33.0 µM,98% (active)
same,growth inhibition,[9]; at 100.0 µM,93% (active)
same,growth inhibition,[10]; at 1.2 µM,6%
same,growth inhibition,[10]; at 3.7 µM,24%
same,growth inhibition,[10]; at 11.0 µM,68%
same,growth inhibition,[10]; at 33.0 µM,98% (active)
same,growth inhibition,[10]; at 100.0 µM,88% (active)
same,growth inhibition,[11]; at 1.2 µM,-18%
same,growth inhibition,[11]; at 3.7 µM,-13%
same,growth inhibition,[11]; at 11.0 µM,16%
same,growth inhibition,[11]; at 33.0 µM,98% (active)
same,growth inhibition,[11]; at 100.0 µM,93% (active)
same,growth inhibition,[12]; [16],0%
same,growth inhibition,[12]; [17],98% (active)
same,growth inhibition,[12]; at 50.0 µM,84% (active)
same,growth inhibition,[13]; at 1.2 µM,-29%
same,growth inhibition,[13]; at 3.7 µM,-33%
same,growth inhibition,[13]; at 11.0 µM,17%
same,growth inhibition,[13]; at 33.0 µM,98% (active)
same,growth inhibition,[13]; at 100.0 µM,86% (active)
CC1(c2ccccc2)O[C@@H]2C[C@H]3[C@@H]4CCC5=CC(=O)C=C[C@]5(C)[C@@]4(F)[C@@H](O)C[C@]3(C)[C@]2(C(=O)CO)O1 (stereo partly specified),growth inhibition,[1]; at 1.2 µM,-3%
same,growth inhibition,[1]; at 3.7 µM,-2%
same,growth inhibition,[1]; at 11.0 µM,6%
same,growth inhibition,[1]; at 33.0 µM,62%
same,growth inhibition,[1]; at 100.0 µM,98% (active)
same,growth inhibition,[2]; at 1.2 µM,0%
same,growth inhibition,[2]; at 3.7 µM,6%
same,growth inhibition,[2]; at 11.0 µM,3%
same,growth inhibition,[2]; at 33.0 µM,24%
same,growth inhibition,[2]; at 100.0 µM,94% (active)
same,growth inhibition,[14]; at 1.2 µM,-2%
same,growth inhibition,[14]; at 3.7 µM,-5%
same,growth inhibition,[14]; at 11.0 µM,-5%
same,growth inhibition,[14]; at 33.0 µM,53%
same,growth inhibition,[14]; at 100.0 µM,98% (active)
same,growth inhibition,[3]; at 1.2 µM,-2%
same,growth inhibition,[3]; at 3.7 µM,0%
same,growth inhibition,[3]; [16],15%
same,growth inhibition,[3]; at 11.0 µM,6%
same,growth inhibition,[3]; at 33.0 µM,51%
same,growth inhibition,[3]; [17],35%
same,growth inhibition,[3]; at 50.0 µM,92.7% (active)
same,growth inhibition,[3]; at 100.0 µM,97% (active)
same,growth inhibition,[4]; at 1.2 µM,3%
same,growth inhibition,[4]; at 3.7 µM,5%
same,growth inhibition,[4]; [16],1%
same,growth inhibition,[4]; at 11.0 µM,10%
same,growth inhibition,[4]; at 33.0 µM,41%
same,growth inhibition,[4]; [17],8%
same,growth inhibition,[4]; at 50.0 µM,91.2% (active)
same,growth inhibition,[4]; at 100.0 µM,98% (active)
same,growth inhibition,[5]; at 1.2 µM,-2%
same,growth inhibition,[5]; at 3.7 µM,2%
same,growth inhibition,[5]; at 11.0 µM,11%
same,growth inhibition,[5]; at 33.0 µM,75% (active)
same,growth inhibition,[5]; at 100.0 µM,99% (active)
same,growth inhibition,[6]; [16],2%
same,growth inhibition,[6]; [17],33%
same,growth inhibition,[6]; at 50.0 µM,92.1% (active)
same,growth inhibition,[15]; at 1.2 µM,-5%
same,growth inhibition,[15]; at 3.7 µM,-11%
same,growth inhibition,[15]; at 11.0 µM,-4%
same,growth inhibition,[15]; at 33.0 µM,53%
same,growth inhibition,[15]; at 100.0 µM,98% (active)
same,growth inhibition,[7]; [16],6%
same,growth inhibition,[7]; [17],15%
same,growth inhibition,[7]; at 50.0 µM,95.8% (active)
same,growth inhibition,[8]; at 1.2 µM,-3%
same,growth inhibition,[8]; at 3.7 µM,-10%
same,growth inhibition,[8]; [16],-11%
same,growth inhibition,[8]; at 11.0 µM,-4%
same,growth inhibition,[8]; at 33.0 µM,21%
same,growth inhibition,[8]; [17],10%
same,growth inhibition,[8]; at 50.0 µM,90.9% (active)
same,growth inhibition,[8]; at 100.0 µM,95% (active)
same,growth inhibition,[9]; at 1.2 µM,1%
same,growth inhibition,[9]; at 3.7 µM,-1%
same,growth inhibition,[9]; at 11.0 µM,-2%
same,growth inhibition,[9]; at 33.0 µM,60%
same,growth inhibition,[9]; at 100.0 µM,98% (active)
same,growth inhibition,[10]; at 1.2 µM,-1%
same,growth inhibition,[10]; at 3.7 µM,2%
same,growth inhibition,[10]; at 11.0 µM,5%
same,growth inhibition,[10]; at 33.0 µM,66%
same,growth inhibition,[10]; at 100.0 µM,96% (active)
same,growth inhibition,[11]; at 1.2 µM,0%
same,growth inhibition,[11]; at 3.7 µM,3%
same,growth inhibition,[11]; at 11.0 µM,10%
same,growth inhibition,[11]; at 33.0 µM,62%
same,growth inhibition,[11]; at 100.0 µM,97% (active)
same,growth inhibition,[12]; [16],-4%
same,growth inhibition,[12]; [17],56%
same,growth inhibition,[12]; at 50.0 µM,96.2% (active)
same,growth inhibition,[13]; at 1.2 µM,-1%
same,growth inhibition,[13]; at 3.7 µM,4%
same,growth inhibition,[13]; at 11.0 µM,21%
same,growth inhibition,[13]; at 33.0 µM,76% (active)
same,growth inhibition,[13]; at 100.0 µM,98% (active)
